Bioassay records deposited in PubChem BioAssay by several laboratories.
esBAF inh: inhibitors of esBAF chromatin remodeling in mouse ES cells; Bmi1-luciferase knock-in reporter, 24 h; 100% = twice the neutral-well signal; reporter increase, % at 12.5 µM; AID 602393; 350,000 tested, 2% active; in the data active = activation above about 40%; inconclusive = no clear call, values can overlap the other calls;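 also: a rise in the Bmi1 reporter signal indicates esBAF inhibition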
SMARCA2 act: increases SMARCA2 function in MMTV reporter cells; MG213 cells, MMTV-luciferase reporter, dexamethasone, overnight; activation, % at 9.1 µM; 370,000 tested, 1% active; in the data active = activation above about 7.8%
NR3A LBD binder: NR3A (human) ligand-binding domain modulation; 340,000 tested, 2.5% active; NR3A LBD differential scanning fluorimetry, Tm shift; 0% = protein alone, 100% = glycine-bound protein; Tm shift relative to glycine control, % at 25 µM;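 active = melting temperature shift of at least 10% of the positive control shift, at one fixed dose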
SKN-1 inh: blocks SKN-1 activity in C. elegans. C. elegans VP596 Pgst-4::GFP/RFP ratio, acrylamide-induced, 24 h. inhibition, % at 21.8 µM. 360,000 tested, 0.49% active. AID 624304;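 active = interference check ratio from 0.5 to 1.5 plus GFP to RFP signal ratio inhibition reaching or exceeding a fixed threshold, cut at about 30% in these data, passing the limit was not always enough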
NadD inh: NadD (S. aureus) enzyme inhibition; purified NadD enzyme, colorimetric absorbance read-out; inhibition, % at 20 µM; 360,000 tested, 0.78% active; in the data active = inhibition above about 26%
Vif imaging: HIV Vif inhibition | HEK293T cells, Vif self-association by quenched fluorescence, imaging, 24 h | inhibition, % at 7.49 µM | 340,000 tested, 0.35% active; in the data active = inhibition above about 50%, passing the limit was not always enough; inconclusive = no clear call, values can overlap the other calls; inactive = below about 31%
Hits are given with their value; – = inactive; ? = inconclusive; · = no result shown; ! = a repeat was not active. Only some compounds are listed: those with a hit (about 5.2% of all), similar ones and a draw of the others.

SMILES	esBAF inh	SMARCA2 act	NR3A LBD binder	SKN-1 inh	NadD inh	Vif imaging
CCN1[C@H](C(=O)N2CCN(C)CC2)[C@@H](CO)[C@@H]2Cn3c(ccc(-c4ccccc4)c3=O)[C@@H]21	–	·	·	·	·	·
COc1ccc(CNC(=O)C[C@@H]2C[C@@H]3c4cc(NC(=O)CC5CC5)ccc4O[C@@H]3[C@H](CO)O2)cc1	–	·	·	·	·	·
COc1ccc(C=C2NC(=S)NC2=O)cc1	–	–	–	–	–	–
COc1ccc(C(=O)CC(=O)c2ccccc2O)cc1OC	57	–	15	–	–	–
CCN1C(=O)/C(=C\N(C(C)=O)c2ccccc2)OC1=S	45	–	–	–	–	–
O=C(Cc1ccc(Cl)cc1)NC1CCCCCC1	54.3	–	–	–	–	–
C[C@@H]1CN([C@@H](C)CO)C(=O)c2cccc(NC(=O)Nc3ccc(F)cc3)c2O[C@H]1CN(C)Cc1ccc(Oc2ccccc2)cc1	–	·	·	·	·	·
N[C@@H](Cc1cc(I)c(Oc2ccc(O)c(I)c2)c(I)c1)C(=O)O	–	–	–	–	58.3!	–
C[C@@H]1CN([C@H](C)CO)C(=O)c2cccc(NC(=O)C3CC3)c2O[C@H]1CN(C)S(C)(=O)=O	–	·	·	·	·	·
COc1ccc(S(=O)(=O)N[C@@H]2CC[C@H](CC(=O)O)O[C@@H]2CO)cc1	–	·	·	·	·	·
CN(C)CCCNC(=O)c1cc2sc3ccccc3c2s1	·	–	–	–	–	–
Clc1c(-c2ccccc2)nnn1-c1ccccc1	·	–	–	36	–	–
NS(=O)(=O)c1ccc(NC(=O)CCC(=O)N2CCOCC2)cc1	–	–	–	–	–	58
COc1cc(C)ccc1OCc1cc(C(=O)NCCN2CCOCC2)no1	63.2	–	–	–	–	–
Cn1c(=O)c2[nH]c(SCCN3CCOCC3)nc2n(C)c1=S	–	–	–	–	–	–
COC(=O)C(C)Oc1ccc2cc(-c3ccccc3)c(=O)oc2c1 (centres undefined)	–	–	–	–	–	–
COc1cccc(OC)c1-c1nn2c(-c3ccco3)nnc2s1	54	–	–	–	–	–
O=C(CN1CCN(C(=O)c2ccc(-c3nc4ccccc4s3)o2)CC1)Nc1ccc(F)cc1	59	–	–	–	–	–
O=C(c1ccco1)N1CCN(Cc2ccc(F)cc2Cl)CC1	46	–	–	–	–	–
O=C(Nc1ccccc1F)N1C[C@@H]2[C@H](c3ccccc31)[C@@H](CO)N2C(=O)C1CC1	49	·	·	·	·	·
O=C(C1CCCC1)N1C[C@H]2[C@@H](c3ccccc31)[C@H](CO)N2C(=O)c1cccnc1	–	·	·	·	·	·
C[C@@H]1CN([C@@H](C)CO)C(=O)c2cccc(NS(C)(=O)=O)c2O[C@H]1CN(C)S(=O)(=O)c1ccc(F)cc1	–	·	·	·	·	·
CN1C(=O)c2cc(NC(=O)C3CCOCC3)ccc2OC[C@@H]2O[C@H](CC(=O)NCC3CC3)CC[C@@H]21	–	·	·	·	·	·
Oc1ccc(N2CCN(CC(O)c3ccccc3)CC2)cc1 (centres undefined)	–	–	32	–	–	–
CCCCN(C=O)c1c(CC)nc2c(OCCOc3ccccc3)cccn12	–	–	·	–	–	58.4
SMILES	esBAF inh	SMARCA2 act	NR3A LBD binder	SKN-1 inh	NadD inh	Vif imaging
COc1ccc(C(=O)NCC(=O)OCC(=O)N2N=C(c3ccc(Cl)cc3)CC2c2ccco2)cc1OC (centres undefined)	–	–	11.3	–	–	–
O=C(Nc1ccc(S(=O)(=O)N2CCOCC2)cc1)c1ccc(S(=O)(=O)N2CCOCC2)cc1	–	–	–	–	–	–
CN(C)c1ccc(-c2nnc(-c3cccs3)o2)cc1	·	–	–	–	–	·
Cc1cc(C)n(-c2ccc(C(=O)Nc3cccc([N+](=O)[O-])c3)cc2)n1	·	–	18.6	–	–	–
COc1ccc(C(=O)/C=C/c2ccc(O)cc2)c(O)c1CC=C(C)C	–	–	15	–	–	–
C#CCOCCOCCOCCNc1nc(N2CCN(C(=O)CCCCCCCCCCNC(=O)Cn3cc(CCCCCN)nn3)CC2)nc(N2CCN(C(=O)CCCCCCCCCCNC(=O)[C@H](CO)n3cc(CCCCCN)nn3)CC2)n1	–	·	–	–	–	54
Cc1cc(Nc2cccc(F)c2)nc(-c2ccccc2O)n1	–	–	30	–	–	–
CCC(=O)C1CCCN(C(=O)CCc2nnc(-c3ccc(C(C)=O)s3)o2)C1 (centres undefined)	82.6	–	–	–	–	–
O=C(CCN1C(=O)/C(=C\c2ccc(F)cc2)SC1=S)Nc1ccc(O)cc1	–	–	–	–	–	–
CC(C)CC#Cc1ccc2c(c1)O[C@@H](CN(C)C(=O)Cc1ccncc1)[C@H](C)CN([C@@H](C)CO)S2(=O)=O	–	·	·	·	·	·
CN(C)CC(=O)Nc1ccc2c(c1)[C@H]1C[C@@H](CC(=O)NCc3ccccc3)O[C@@H](CO)[C@H]1O2	–	·	·	·	·	·
COc1cc(O)sc1C=Nc1ccc(Cl)cc1	54.7	–	–	–	–	–
C=C[C@@]1(C)CC(=O)[C@]2(O)[C@@]3(C)[C@@H](O)CCC(C)(C)[C@@H]3[C@H](OC(C)=O)[C@H](O)[C@@]2(C)O1	–	–	–	–	–	82
Cc1cccc(C(=O)N/N=C/c2ccc[nH]2)c1	·	–	–	–	–	–
COc1ccc(NC(=O)CN(C)C(=O)c2oc3c(ccc4ccccc43)c2C)cc1	–	–	–	–	–	–
Cc1c(CC(=O)N[C@@H](C)C(=O)O)c(=O)oc2cc3c(cc12)CCC(C)(C)O3	–	–	–	–	–	–
CCCCN(CCCC)S(=O)(=O)c1ccc(NS(=O)(=O)c2ccc(NC(C)=O)cc2)cc1	–	·	13	–	–	–
CC(=O)c1c(C)oc2c1cc(O)c1ccccc12	·	–	–	–	–	–
C[C@H](O)C#Cc1cnc2c(c1)C(=O)N([C@H](C)CO)C[C@H](C)[C@@H](CN(C)CC1CCOCC1)O2	–	·	·	·	·	·
CCOC(=O)c1csc(NC(=O)c2ccc(OCC)cc2)n1	·	–	–	–	–	–
Cc1cc(C)c(NC(=S)NC(NC(=O)c2ccccc2)C(Cl)(Cl)Cl)c(C)c1 (centres undefined)	–	–	–	–	–	–
CO[C@@H]1CN(C)C(=O)c2ccc(NC(=O)Nc3cccc(F)c3)cc2OC[C@@H](C)N(C(=O)C2CC2)C[C@@H]1C	–	·	·	·	·	·
C[C@H]1CN([C@@H](C)CO)C(=O)c2cc(NC(=O)Cc3cn(C)c4ccccc34)ccc2O[C@@H]1CN(C)S(=O)(=O)c1ccc(F)cc1	–	·	·	·	·	·
O=C(NC1CCCCC1)c1cc(-c2ccccc2Cl)on1	57	–	–	–	–	–
O=C(NCC[C@H]1CC[C@H](NS(=O)(=O)c2ccc(F)cc2)[C@@H](CO)O1)Nc1ccc(Cl)cc1	–	·	·	·	·	·
O=c1c(-c2ccccc2)nc(-c2ccccc2)cn1O	53.5	–	–	–	–	·
O=C(Nc1ccc(Br)cc1)c1ccc(F)c(S(=O)(=O)NCc2cccs2)c1	·	–	18	–	–	–
